From PubChem BioAssay come the findings set out here.

Values without a mark were called inactive.

Sequence of Luciferin 4-monooxygenase (Photinus pyralis) (P08659 whole entry, looked up): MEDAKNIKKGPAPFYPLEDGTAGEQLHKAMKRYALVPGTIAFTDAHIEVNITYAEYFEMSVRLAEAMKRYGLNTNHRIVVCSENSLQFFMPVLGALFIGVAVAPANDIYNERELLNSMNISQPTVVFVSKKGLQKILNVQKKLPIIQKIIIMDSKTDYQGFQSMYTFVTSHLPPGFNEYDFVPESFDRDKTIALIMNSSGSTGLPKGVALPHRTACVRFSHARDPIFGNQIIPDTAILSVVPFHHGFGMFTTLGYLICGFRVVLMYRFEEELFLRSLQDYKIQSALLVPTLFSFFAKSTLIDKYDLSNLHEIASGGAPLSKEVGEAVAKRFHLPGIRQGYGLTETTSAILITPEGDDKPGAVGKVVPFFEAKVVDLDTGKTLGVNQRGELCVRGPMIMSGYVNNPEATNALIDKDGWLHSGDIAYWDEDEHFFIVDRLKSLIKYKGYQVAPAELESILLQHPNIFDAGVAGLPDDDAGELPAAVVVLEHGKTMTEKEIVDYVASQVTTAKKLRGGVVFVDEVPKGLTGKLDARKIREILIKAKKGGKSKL

This assay addresses Luciferin 4-monooxygenase (Photinus pyralis) (UniProt P08659). The assay can be described thus: firefly luciferase enzyme inhibitors, primary screen, biochemical, luminescence, purified enzyme, 2006 set (AID 1141).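 Also: cell-free assay with purified firefly luciferase at 100 ng per well in PBS; test concentration not given here.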 The following applies: SteadyGlo luminescence, 30 min, higher = more signal, called active from +8 up or from −8 down.
On to `CN1C(=O)[C@@H]2[C@@H](CC(COc3ccccc3)=C3[C@@H](CCc4ccccc4)OB(O)C[C@@H]32)C1=O`, for which the z-score is -0.326.

As for `CC(C)(C)N1CC=CC23O[C@@H]4C=CCCOC(=O)C4[C@H]2C(=O)N(CCCCCCO)[C@@H]3C1=O` (some centres not stated), the z-score was -0.876.

Consider `O=C1C=C(c2ccccc2)C(=O)C2=C1CC([C@H]1Oc3ccccc3S(=O)(=O)N3CCC[C@@H]13)=CC2`, for which the z-score is -1.49.

As for `O=C(NCc1ccc(F)cc1)[C@H]1C[C@H]2C(=O)N3CCC[C@H]3C(=O)N2[C@H]1c1ccc(O)cc1`, the z-score is -0.0877.

Take `CC(=O)c1ccc(C(O)C2C=CC3C(=O)N(c4ccccc4)C(=O)C3N2Nc2ccc(C(C)C)cc2)cc1` (configuration not stated): the z-score is -1.41.

Regarding `CCCCC(O)C1C=CC2C(=O)N(c3ccccc3)C(=O)C2N1Nc1ccc([N+](=O)[O-])cc1` (configuration not stated), the z-score is 1.89.

For the compound `O=C1[C@@H]2[C@@H](CC(COc3ccccc3)=C([C@H](O)CCc3ccccc3)[C@@H]2CO)C(=O)N1Cc1ccccc1`, the z-score is -0.172.

Turning to `COC(=O)[C@@]1(Cc2ccc(F)cc2)[C@H]2c3cc(C(=O)N(C)C)n(C)c3C[C@H]2CN1C(=O)c1ccccc1`, the z-score was 0.053.

Consider `C[N+](C)(C)CCCC[C@@H]1NC(=O)[C@H]2C[C@@H](C(=O)NCCCCCNC(=O)CS)[C@@H](c3cccc(OCCO)c3)N2C1=O`, for which the z-score is -1.09.

Take `COC(=O)C[C@H]1O[C@@]2(C[C@@H]1[Si](C)(C)C)C(=O)N(C)c1ccccc12`: the z-score was -1.85.

Take `C=CCOC(=O)[C@H]1[C@@H]2C(=O)O[C@@H](c3ccccc3)[C@@H](c3ccccc3)N2[C@@H](c2ccc(OCCOC(=O)[C@@H]3C[C@@H]4C(=O)N[C@@H](CCCC[N+](C)(C)C)C(=O)N4[C@@H]3c3ccc(O)cc3)cc2)[C@]12C(=O)Nc1ccc(I)cc12`: the z-score is -2.99.

`C=CC[C@@]1(C(=O)OC)N=C(c2ccc(OCCCO)cc2)O[C@@H]1c1ccccc1N=[N+]=[N-]`: the z-score was -6.39.

As for `C=CC[C@@]1(C(=O)N(C)C)N=C(c2ccc(OCCCO)cc2)O[C@@H]1c1ccccc1CN=[N+]=[N-]`, the z-score is -0.84.

Take `CCCCCC1=C2CNC(CC(C)C)(C(=O)OC)C=C2C(C)C1=O` (configuration not stated): the z-score was -0.0622.

As to `COc1ccc(C(O)C2C=CC3C(=O)NC(=O)C3N2Nc2ccc(Cl)cc2Cl)c2ccccc12` (configuration not stated), the z-score was -1.93.

As to `CCOC(=O)C[C@H]1[C@H](OC(=O)Cc2ccc3c(c2)OCO3)[C@@H](NC(=O)c2ccc3ccccc3n2)c2cc(OCCCO)ccc2N1C(=O)Cc1ccc(OC)cc1`, the z-score is -0.628.

On to `CCCCC(O)C1C=CC2C(=O)N(c3ccccc3)C(=O)C2N1Nc1ccccc1` (configuration not stated), for which the z-score is 0.438.

Consider `COc1ccc([Si](C)(C)[C@@H]2[C@@H](CC(=O)N3CCC[C@H]3CO)O[C@]3(C(=O)N(Cc4ccc(N5CCOC5=O)cc4)c4ccccc43)[C@H]2C)cc1`, for which the z-score was -1.83.

Turning to `CC(C)NC(=O)[C@@]1(c2ccc([N+](=O)[O-])cc2)CC(=O)N(CC23CC4CC(CC(C4)C2)C3)[C@@H]1c1ccc(CO)cc1`, the z-score is 0.346.

For `C=C(CCCC)/C(=C/C[C@H](OC(C)=O)c1cccc(OCCO)c1)c1cnc2ccccc2c1`, the z-score was -1.29.

Take `COCCOC(=O)N1C(=O)[C@@]2(c3cc(C#CCCO)ccc31)[C@H](c1ccc(OCCO)cc1)N1[C@H](c3ccccc3)[C@H](c3ccccc3)OC(=O)[C@H]1[C@@H]2C(=O)N1CCCCCCC1`: the z-score was -0.247.

With `COc1ccc([Si](C)(C)[C@@H]2[C@@H](CC(=O)N(CCO)Cc3ccccc3)O[C@]3(C(=O)N(Cc4ccc(N5C(=O)c6cccc7cccc5c67)cc4)c4ccccc43)[C@H]2C)cc1`, the z-score is -0.389.

For `CCOC(=O)C1=CC[C@@H](c2ccc(OC)cc2)N(S(=O)(=O)c2ccc(C)cc2)[C@H]1CC`, the z-score was 1.24.

Take `CN1C(=O)C2C(C1=O)C1C=C(c3ccc(CO)cc3)C2C(C2CC2)N1C` (configuration not stated): the z-score was 0.279.

With `C=C(CCCC)C(=O)CC[C@@H](OC(=O)c1ccccc1-c1ccccc1C(=O)O)c1ccccc1OCCO`, the z-score was -1.31.

`C=C1C(=O)C=C2CN(C(=O)c3ccccc3)[C@@](Cc3ccc(OC)cc3)(C(=O)OC)[C@@H]12`: the z-score was 3.22.

For `COC(=O)[C@@]1(Cc2ccc(F)cc2)[C@H]2c3cc(C(=O)N4CCCC4)n(CCc4ccccn4)c3C[C@H]2CN1C(=O)c1ccccc1`, the z-score is 0.458.
